aSyn rescue = rescues yeast growth from alpha-synuclein toxicity; Potency, µM (doses to about 46.1 µM), for inactives: at the top dose growth rescue (activation), hits mostly activators; Yeast expressing alpha-synuclein, growth rescue, BacTiter-Glo, 24 h; hit rate 0.14% among 370,000; AID 652106; note: % of control where 0% means no effect; nearly all actives have a fitted effect of over 65% in size
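Rescue of yeast growth: cells expressing toxic alpha-synuclein, induced in galactose at OD600 0.02, incubated with compound 24 h at 30 C. ATP luminescence quantified growth; inhibitors of toxicity appear as activators.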
TDP-43 yeast inh = rescues yeast growth from TDP-43 toxicity; TDP-43 expressing yeast growth rescue, BacTiter-Glo, 24 h; Potency, µM (titrated, usually from 46.1 µM), for inactives: at the highest dose growth rescue (activation), actives largely listed as activators; hit rate 1.8% among 410,000; AID 652104; note: % of control where 0% means no effect; nearly all actives have a fitted effect of over 50% in size
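Galactose-induced TDP-43 yeast, OD600=0.02, compound pinned; 24 hr, 30 deg C; BacTiter-Glo luminescence for growth. Inhibitors of TDP-43 toxicity read as activators.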
FUS suppressor = rescues growth of FUS-expressing yeast | S. cerevisiae FUS-expressing, growth rescue, OD600, 24 h | Potency, µM (top dose mostly 76.6 µM), usual class: activators | hit rate 0.24% among 390,000;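 note: plate controls were DMSO vehicle for no effect and reference control for full effect; nearly all actives have a fitted effect of over 55% in size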
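Restored growth of FUS-toxic S. cerevisiae, read as 600 nm absorbance after 24 h at 30C in galactose medium (starting OD 0.005). Controls CP55940 and DMSO.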
Abeta rescue = compounds reversing amyloid beta toxicity in yeast. yeast expressing A-beta42, growth rescue, OD600, 48 h; response scale: 0% DMSO, 100% iron-clioquinol control. AID 1347071. Potency, µM (titrated, usually from 46.1 µM), usual class: activators. hit rate 0.063% among 410,000; note: nearly all actives have a fitted effect of over 55% in size
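Yeast growth medium received pinned compounds, then yeast cells expressing toxic A-beta were added; plates incubated at 30 C for 48 hr. Growth read as absorbance at 600 nm, normalized to DMSO and equimolar FeCl3 plus clioquinol controls.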
An asterisk follows results filed as active; i = inactive; ? = inconclusive; nt = not tested or not shown; [ ] = another dose, or the depositor's remark. In the library only some 2.1% were active in any assay of this set; here they are far more common. Calls come from the whole dose curve; as a rule, active = well fitted curve in the direction sought with a large enough effect; inconclusive = small, poorly fitted or top-dose-only effect, or another doubt; inactive = no such curve, though single readings can be large; an effect the other way counts as inactive or inconclusive. Potency is the fitted concentration of half-maximal effect.

SMILES | aSyn rescue | TDP-43 yeast inh | FUS suppressor | Abeta rescue
CCOc1ccccc1NC(=O)C(OC(=O)C1CC1)c1ccccc1 (stereo not given) | -8.3% | -7.6% | i | ?
COc1cc2ncc3c(-c4ccccc4)nn(-c4ccc(C)cc4)c3c2cc1OC | nt | 7.08µM* | i | i
Cc1nc(N2CCN(C(=O)C3CCCCC3)CC2)c2c3c(sc2n1)CCCC3 | nt | nt | i | nt
COc1ccc(C2C(=O)N(C3CCC(C)CC3)CC(=O)N2CCc2ccccc2)cc1OC (stereo not given) | nt | 8.4% | i | i
CCc1ccc(-c2nc3cc(NC(=O)c4ccc(C)c(C)c4)ccc3o2)cc1 | nt | -26.7% | i | i
CC(=O)N(C)c1ccc(NC(=S)NC(=O)/C=C/c2ccco2)cc1 | 3.4% | 20.9% | 35.5µM* | i
Cc1ccc(C(=O)c2cn(CC(=O)NCc3ccccc3)c3nc(C)ccc3c2=O)cc1 | nt | 5.4% | i | i
Cc1cscc1-c1ccc(C(=O)Nc2c(C)cccc2C)o1 | 28.7% | 14.1µM* | i | i
O=C(NCc1ccccc1Cl)c1cc2ccccc2o1 | nt | 11.2µM* | i | i
CNc1cncc(-c2ccc(F)c(F)c2)n1 | 23.3% | ? | i | i
Cc1cccc(OCCNc2ccc([N+](=O)[O-])cn2)c1 | 2.0% | 12.6µM* | i | i
CCCCN(CCCC)c1ccc(C=Nc2ccc(/C=C/c3ccnc4ccccc34)cc2)cc1C | -10.2% | nt | nt | nt
O=C(Cc1ccccc1F)c1ccc(O)cc1O | -6.3% | 20.7%[9.22 µM] | i | ?
Cc1cccc(NC(=S)/N=C(\N)Nc2nc(C)c3ccccc3n2)c1 | -9.7% | 20µM* | i | ?
O=c1c2sc(-c3ccccc3)cc2nc2n1CCC2 | ? | 12.6µM* | i | i
Cc1ccccc1-c1cc2nc(NCc3cccnc3)n(C)c(=O)c2s1 | -1.4% | 1.9% | i | i
CC1(C(=O)Nc2ccc3c(c2)OCCO3)CCN1C(=O)C1(c2ccccc2)CC1 (stereo not given) | 4.4% | 12.6µM* | i | i
O=C(CC(=O)c1ccncc1)c1ccccc1 | 20µM* | ? | nt | i
COc1ccc(S(=O)(=O)N(C)C[C@H]2Oc3ccc(NS(=O)(=O)c4ccc(F)cc4)cc3C(=O)N([C@H](C)CO)C[C@@H]2C)cc1 | 2.3% | 27.7% | 31.6µM* | i
O=C(Nc1nc(-c2ccccc2)cs1)C1COc2ccccc2O1 (stereo not given) | -12.2% | 11.2µM* | i | i
Cc1cccc(Nc2n[nH]c(=S)s2)c1C | -30.7% | 29.5% | i | i
CCc1ccc(N2C(=O)Cc3c2nc(N)c(C#N)c3N)cc1 | -6.2% | -0.3% | 25.1µM* | i
Brc1ccc(-c2csc(-c3ccncc3)n2)cc1 | 0.6% | 11.2µM* | nt | i
C(=Nc1ccc2ccccc2n1)c1ccccn1 | 2.2% | nt | nt | nt
COc1ccc2c(c1)CC/C2=N\OC(=O)c1ccccc1C | -20.9% | ? | i | i
SMILES | aSyn rescue | TDP-43 yeast inh | FUS suppressor | Abeta rescue
O=C(c1ccccc1)n1ccn(-c2ccccc2)c1=S | -1.0% | 11.2µM* | i | i
COc1ccc(NC(=O)CCCc2nnc3n(C(C)C)c(=O)c4sccc4n23)cc1Cl | nt | 12.3% | i | i
CC1(C(=O)Nc2cccc(C(F)(F)F)c2)Cc2ccccc2C(=O)O1 (stereo not given) | nt | 35.5µM* | i | i
CN1C(=O)/C(=N\OC(=O)c2ccccc2Cl)c2ccccc21 | 20.7% | 17.8µM* | i | i
CNC(=S)N/N=C(\C)c1ccc(Cl)s1 | -8.8% | 14.1µM* | i | ?
CC(C)c1ccc(NC(=O)CSC2=Nc3ccccc3C3=NC(CC(=O)NCc4cccs4)C(=O)N23)cc1 (stereo not given) | nt | ? | i | 12.6µM*
O=Cc1ccc(-c2ccc(Cl)cc2Cl)[nH]1 | 10.0% | 20µM* | i | i
COCCNc1nc2cc(-c3ccccc3OC)sc2c(=O)n1C | 0.8% | 14.1µM* | i | i
Nn1c(SCC(=O)NC2CCCCC2)nnc1-c1cc(-c2ccc(Cl)cc2)n[nH]1 | nt | nt | i | nt
c1ccc(Sc2ncnc3c2oc2ccccc23)cc1 | -1.0% | 12.6µM* | i | i
CCN(Cc1cccc(S(=O)(=O)O)c1)c1ccc(C(=C2C=CC(=[N+](CC)Cc3cccc(S(=O)(=O)O)c3)C=C2)c2ccccc2S(=O)(=O)[O-])cc1 | -50.9% | nt | nt | nt
COC(=O)c1cccc(NC(=S)Nc2cc(Cl)ccc2OC)c1 | 5.0% | 22.4µM* | i | i
Cc1nn(-c2ccccc2)c(C)c1C=NNC(=O)CSc1nc2ccccc2n1C | nt | nt | i | nt
O=C1OCCN1C(=O)[C@H]1[C@H](c2ccc(Cl)cc2)C(c2ccc(F)cc2)=NN1c1ccc(Br)cc1 | 10µM* | -22.7% | ? | i
Cc1ccc(S(=O)(=O)NCCNc2ccc([N+](=O)[O-])cc2)cc1 | 12.3% | 26.4% | i | i
COc1ccc(-c2nc(C)c(CCNC(=O)c3cccc(C)c3)s2)cc1OC | -6.2% | 22.4µM* | i | i
Cc1ccc(SCc2nc(N)nc(Nc3ccccc3C)n2)c(C)c1 | 8.0% | ? | i | ?
Cc1nn(C)c(Nc2ccc(Br)cc2)c1Br | ? | 17.8µM* | i | ?
COc1ccc(-n2c(SCC(=O)N3CCCCC3)nc(O)cc2=O)cc1 | 2.8% | -3.1% | 31.6µM* | i
O=C(Cc1ccc(F)cc1)NO | 2.3% | nt | nt | nt
CCc1nc2nc(C)cc(Nc3cc(C)ccc3C)n2n1 | nt | 20µM* | i | i
COc1ccc(CC(=O)N2CCN(c3cccc(C)c3C)CC2)cc1 | -1.5% | 11.2µM* | i | i
CCOC(=O)N1CCN(C(=O)C[C@H]2C[C@@]3(C(=O)OC)C(=C[C@H](COCc4ccccc4)O[C@@H]3C)N(Cc3cccc4ccccc34)C2=O)CC1 | nt | nt | 22.4µM* | nt
O=C(CSc1nc(=O)[nH]c2c1CCCC2)NCc1ccc(Cl)cc1 | nt | 21.5% | i | i
C=CCc1cccc(/C=N/NC(=O)c2ccccc2Br)c1O | ? | 15.8µM* | i | ?
CC(C)(C)OC(=O)NCCCC[C@H](NC(=O)c1nc[nH]c1C(=O)N[C@@H](CCCCNC(=O)OC(C)(C)C)C(=O)OC(C)(C)C)C(=O)OC(C)(C)C | 2.9% | 20.3% | ? | i
CCCn1nc(C(=O)NNC(=O)c2ccc(C)c(C)c2)c2ccccc2c1=O | 2.2% | 19.2% | nt | i
O=C(Nc1ccccc1N1CCOCC1)c1ccc2ccccc2n1 | 9.3% | 12.6µM* | i | i
CNCC(=O)Nc1ccc(OC(F)(F)F)cc1 | 3.1% | 27.6% | i | i
CCOC(=O)c1cc(-c2ccccc2)n(-c2cccc(C(=O)Nc3ccc(OC)cc3)c2)c1C | nt | -1.4% | i | i
